The source of these data is PubChem BioAssay (EPA / NIEHS).

Each structure is given as a SMILES string. Values joined by “and” are separate entries in the source; they are usually repeats but may differ in a detail not shown here. Equal values may be shown once. Some compounds were tested as several samples or in several runs, with calls that do not always agree. Active and inactive are the calls of the source. How the source made its calls: active means hit-call score of the fitted dose curve at least 0.9, where 1 is the maximum; inactive means score below 0.9.

Read-out in this assay: Plasminogen activator inhibitor-1 (PAI1), SERPINE1 (gene 5054)
In words: BSK_KF3CT_PAI1: BioMAP Diversity Plus: KF3CT Assay for Plasminogen activator inhibitor-1 (PAI1) Biomarker Activity (AID 2284252). Particulars: primary human keratinocytes with fibroblasts. Here is the method:
BSK_KF3CT is a cell-based, multiplexed-readout assay that uses keratinocytes and foreskin fibroblasts, a human skin primary cell co-culture, with measurements taken at 24 hours after chemical dosing in a 96-well plate.BSK_KF3CT_PAI1 is an assay component measured in the BSK_KF3CT assay. It measures PAI-1 antibody related to regulation of gene expression using ELISA technology.Data from the assay component BSK_KF3CT_PAI1 was analyzed at the endpoint, BSK_KF3CT_PAI1, in the positive analysis fitting direction relative to DMSO as the negative control and baseline of activity. Using a type of binding reporter, gain or loss-of-signal activity can be used to understand protein changes. To generalize the intended target to other relatable targets, this assay endpoint is annotated to the 'cytokine' intended target family, where the subfamily is 'plasmogen activator inhibitor'.
The levels of cell surface (or secreted, indicated by the prefix "s") biomarker endpoints were measured by ELISA. Overt cytotoxicity to cells in confluent adherent cultures (all systems other than the BT system) was assessed by measuring total protein levels using sulforhodamine B (SRB) staining in parallel cultures at the time of biomarker measurements, indicated as SRB endpoints. For proliferation assays for adherent cell types, individual cell types are cultured at sub-confluence and relative cell numbers quantified by SRB staining at time points optimized for each system (48 h: 3C and CASM3C systems; 72 h: BT and HDF3CGF systems; 96 h: SAg system). SRB was performed by staining cells with 0.1% SRB after fixation with 10% TCA and reading wells at 560 nm.Viability and proliferation of PBMC (T cells) was quantified by Alamar Blue reduction for the SAg and BT systems. For PBMC viability (referred to as PBMC Cytotoxicity within the assay endpoint names), cells were plated (75,000/well in a 96-well plate) and then chemical samples added for 1 h before addition of activators, SEB and TSST-1 (20 ng/mL final concentration each). Cells were incubated for 90 h. Then, Alamar Blue (20 uL/well) (Invitrogen, Cat DAL1100) was added for 6 h, and the plates were read with a fluorescence microplate reader at 546/580 nm (excitation/emission). For PBMC proliferation, cells were plated and activated as above but incubated for only 16 h prior to addition of Alamar Blue. Plates were read after 6 h.
Turning to `OCCCC(F)(F)C(F)(F)C(F)(F)C(F)(F)C(F)(F)C(F)(F)C(F)(F)C(F)(F)F`, the AC50 is 12.7 µM (active) and 9.08 µM (active).
As to `O=C(O)C(F)(F)C(F)(F)C(F)(F)C(=O)O`, the result was inactive.
Take `OCC(F)(F)C(F)(F)C(F)(F)C(F)(F)C(F)(F)C(F)(F)CO`: the outcome was inactive.
Still for that read-out and setting: next, `OCC(O)CC(F)(F)C(F)(F)C(F)(F)C(F)(F)F` (stereo not given): “inactive”; `O=S(=O)(OCC(F)(F)F)C(F)(F)C(F)(F)C(F)(F)C(F)(F)F`: “inactive”; `NC(O)(C(F)(F)F)C(F)(F)F`: “inactive”.
The same measure, in the same setting: for `FC(F)(F)C(F)(F)C(F)(F)C(F)(F)C(F)(F)C(F)(F)CC[Si](Cl)(Cl)Cl` the value was “inactive”; for `O=C(Cl)C(F)(F)C(F)(F)C(F)(F)C(F)(F)C(F)(F)C(F)(F)F`, “inactive”; for `NCC(F)(F)C(F)(F)C(F)(F)C(F)(F)C(F)(F)C(F)(F)C(F)(F)C(F)(F)F`, “inactive”.
Regarding `CCN=C1C=CC(=C(c2ccc(N(CC)CC)cc2)c2ccc(N(CC)CC)cc2)c2ccccc21`, the AC50 is 1.64 µM (active) and 1.56 µM (active).
On to `OCCCCC(F)(F)C(F)(F)C(F)(F)C(F)(F)F`, for which the result was inactive.
With `O=C(O)C(F)(F)C(F)(F)C(F)(F)C(F)(F)C(F)(F)C(F)(F)C(F)F`, the outcome was inactive.
For the compound `O=C(O)CCC(F)(F)C(F)(F)C(F)(F)C(F)(F)C(F)(F)C(F)(F)C(F)(F)F`, the outcome was inactive.
Still for that read-out and setting: for `OC(O)C(F)(F)C(F)(F)F` the value was “inactive”.
`CNS(=O)(=O)C(F)(F)C(F)(F)C(F)(F)C(F)(F)C(F)(F)C(F)(F)C(F)(F)C(F)(F)F`: the AC50 was 7.81 µM (active) and the result was inactive.
For the compound `O=C(O)C(F)(F)C(F)(F)C(F)(F)OC(F)(C(F)(F)F)C(F)(F)F`, the outcome was inactive.
`O=S(=O)(O)CCC(F)(F)C(F)(F)C(F)(F)C(F)(F)F`: the outcome was inactive.
Regarding `CO[Si](C)(CCC(F)(F)C(F)(F)C(F)(F)C(F)(F)C(F)(F)C(F)(F)F)OC`, the result was inactive.
With `OCC(F)(F)C(F)(F)C(F)(F)C(F)(F)C(F)(F)C(F)(F)C(F)(F)C(F)(F)CO`, the AC50 is 54.3 µM (active) and 48.3 µM (active).
With `NC(=O)C(F)(F)C(F)(F)C(F)(F)C(F)(F)C(F)(F)C(F)(F)C(F)(F)F`, the outcome was inactive.
As to `O=C(O)C(F)(F)C(F)(F)C(F)(F)OC(F)(F)F`, the outcome was inactive.
Regarding `FC(F)(F)C(F)(F)C(F)(F)CC1CO1` (stereo not given), the result was inactive.
`NCC(F)(F)C(F)(F)C(F)(F)C(F)(F)C(F)(F)C(F)(F)F`: the outcome was inactive.
Regarding `C=CC(=O)OCC(F)(F)C(F)(F)C(F)(F)COC(=O)C=C`, the AC50 was 22.7 µM (active) and 21.2 µM (active).
Consider `CN(C(=O)C(F)(F)C(F)(F)C(F)(F)F)[Si](C)(C)C`, for which the result was inactive.
Consider `C[Si](Cl)(Cl)CCC(F)(F)C(F)(F)C(F)(F)C(F)(F)C(F)(F)C(F)(F)F`, for which the outcome was inactive.
Turning to `OCC(F)(F)C(F)(F)C(F)(F)CO`, the result was inactive.
Still for that read-out and setting: next, `FC(F)(F)C(F)(F)C(F)(F)C(F)(F)C(F)(F)C(F)(F)C(F)(F)CCI`: “inactive”.
On the same count and under the same terms, next, `O=C(Cl)C(F)(F)C(F)(F)C(F)(F)C(F)(F)C(F)(F)C(F)(F)C(F)(F)F`: “inactive”.
`NC(=O)C(F)(F)C(F)(F)C(F)(F)C(F)(F)C(N)=O`: the result was inactive.
Still for that read-out and setting: for `OCC(O)CC(F)(F)C(F)(F)C(F)(F)C(F)(F)C(F)(F)C(F)(F)C(F)(F)C(F)(F)F` (stereo not given) the value was “inactive”; for `C=CC(=O)OCC(F)(F)C(F)(F)C(F)(F)C(F)(F)C(F)(F)C(F)(F)C(F)(F)C(F)F`, “inactive”.
Turning to `NS(=O)(=O)C(F)(F)C(F)(F)C(F)(F)C(F)(F)C(F)(F)C(F)(F)F`, the outcome was inactive.
On the same count and under the same terms, for `COC(F)(C(F)F)C(F)(F)F` (stereo not given) the value was “inactive”; for `O=C(O)CCC(F)(F)C(F)(F)C(F)(F)F`, “inactive”; for `CCOC(=O)CC(=O)C(F)(F)C(F)(F)F`, “inactive”.
Regarding `C=C(C)C(=O)OCC(F)(F)C(F)(F)C(F)(F)C(F)F`, the outcome was inactive.
Take `CCN(CCO)S(=O)(=O)C(F)(F)C(F)(F)C(F)(F)C(F)(F)C(F)(F)C(F)(F)C(F)(F)C(F)(F)F`: the AC50 was 17.7 µM (active) and 8.86 µM (active).
The same measure, in the same setting: next, `O=S(=O)(Cl)C(F)(F)C(F)(F)C(F)(F)C(F)(F)C(F)(F)C(F)(F)C(F)(F)C(F)(F)F`: 25 µM (active) and 22.1 µM (active).

One may read the AC50 as the concentration giving half of the maximal activity seen.
